{"source": "PubChem BioAssay AID2685", "about": "(National Center for Advancing Translational Sciences (NCATS), 2010)", "note": "About 2,100 (0.66%) of roughly 320,000 compounds were called active. Another 53% or so got no clear call; they are omitted. Calls follow the shape of the dose curve; as a rule, active = well fitted inhibition curve with a large enough effect in the signal ratio, with a control signal flat (not every such curve was filed as active); inconclusive = small, poorly fitted or top-dose-only effect, or effect the other way, or a change in a side signal; inactive = flat fitted curve, though single readings scatter; the % refers to the signal ratio. For the sample, actives were picked, then their nearest neighbours and some compounds at random. Potency is read from the fitted curve at half-maximal effect.", "data": [{"test": "qHTS Assay for Lipid Storage Modulators in Drosophila S3 Cells;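 as to cell number change: cells counted by Cell Tracker Red CMTPX staining in the red channel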; as to lipid storage change, negative = inhibition: % is scaled to controls: 0 for no effect and ±100 for the full control effect", "conditions": "BODIPY lipid droplet fluorescence, 18-24 h, cells fed with added oleic acid; cell number change: measured here: cell count max response; series mostly up to 46.1 µM; lipid storage change, negative = inhibition: at the top concentration", "how_it_was_run": "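Laser-scanning cytometry quantifies lipid droplet accumulation (500–530 nm total intensity; droplet/cell object ratio) in oleic acid-fed (400 uM added) Drosophila S3 cells treated with a concentration series. 20 uM Triacsin C defined 100% inhibition.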", "units": {"cell number change": "%"}, "values": [{"smiles": "COc1cc(/C=C/C(=O)OCC(=O)N(C)C2CCS(=O)(=O)C2)ccc1OC(F)F", "note": "(stereo unspecified)", "lipid storage change, negative = inhibition": "-10.5% (inactive)", "cell number change": 9.45}, {"smiles": "CCCCC(CC)C(=O)Oc1ccc(O)c(C(C)(C)C)c1", "note": "(stereo unspecified)", "Potency": "25.9 µM (active)", "cell number change": -29.2}, {"smiles": "CCCc1c(O)nc(SCC(=O)O)[nH]c1=O", "outcome": "inactive", "cell number change": -0.742}, {"smiles": "CN(C)S(=O)(=O)c1ccc2c(c1)Cc1cc(S(=O)(=O)N(C)C)ccc1-2", "lipid storage change, negative = inhibition": "-3.2% (inactive)", "cell number change": 7.91}, {"smiles": "O=c1[nH]cnc2sc3c(c12)CCC3", "outcome": "inactive", "cell number change": 25.4}, {"smiles": "O=C(Nc1cccc([N+](=O)[O-])c1)C(=O)N1CCCCC1", "outcome": "inactive", "cell number change": -20.3}, {"smiles": "N#C/C(=C\\c1ccccc1OCC(=O)O)c1nc2ccccc2[nH]1", "lipid storage change, negative = inhibition": "-13.5% (inactive)"}, {"smiles": "CN(CC(=O)Nc1ccc(F)cc1)C(=O)c1ccncc1", "Potency": "1.64 µM (active)"}, {"smiles": "C[C@H]1CC[C@@]2(O[C@@H](CCO)C[C@@H](O)[C@@H]2O)O1", "lipid storage change, negative = inhibition": "-0.85% (inactive)", "cell number change": 10.3}, {"smiles": "CCN(C(=O)COC(=O)CCCOc1ccccc1)c1c(N)n(Cc2ccccc2)c(=O)[nH]c1=O", "lipid storage change, negative = inhibition": "-0.952% (inactive)", "cell number change": -12.5}, {"smiles": "Cc1ccc(C2=NC3(CCCC3)NC2=S)cc1", "cell number change": 8.14, "lipid storage change, negative = inhibition": "6.56% [at 9.22 µM] (inactive)"}, {"smiles": "CCN(CC)c1ccc(C(=O)OCC(=O)Nc2cc3oc4ccccc4c3cc2OC)cc1", "lipid storage change, negative = inhibition": "9.28% (inactive)", "cell number change": -0.812}, {"smiles": "CCCCC1=CC2=CC(=O)C(C)(OC(=O)CC)C(=O)C2=CN1CCCCO", "note": "(stereo unspecified)", "lipid storage change, negative = inhibition": "0.621% (inactive)", "cell number change": 9.55}, {"smiles": "Cc1ccc(/C=C/S(=O)(=O)NCCC(=O)NCc2ccc(F)cc2)cc1", "Potency": "13 µM (active)", "cell number change": -6.87}, {"smiles": "CCOC(=O)c1cc2sc(C)cc2n1CC(=O)NCCc1ccccc1", "lipid storage change, negative = inhibition": "-3.61% (inactive)", "cell number change": 5.86}, {"smiles": "Cc1ccccc1C(=O)NCCn1cc(SCC(=O)NCC2CCCO2)c2ccccc21", "note": "(stereo unspecified)", "lipid storage change, negative = inhibition": "-8.86% (inactive)", "cell number change": 4.31}, {"smiles": "CC1=C(C(=O)OC(C)(C)C)C(c2cccs2)NC(=O)N1", "note": "(stereo unspecified)", "lipid storage change, negative = inhibition": "5.94% (inactive)", "cell number change": 16.7}, {"smiles": "O=C(c1ccc(Cl)cc1)N1CCN(c2ccc(F)cc2)CC1", "lipid storage change, negative = inhibition": "8.11% (inactive)", "cell number change": -2.3}, {"smiles": "CN(C)c1nc(NCc2ccccc2)nc(N/N=C/c2ccc(Cl)cc2Cl)n1", "outcome": "inactive", "cell number change": -26.7}, {"smiles": "CCOc1ccccc1CN1CCNC(=O)C1CC(=O)NCCCn1cccn1", "note": "(stereo unspecified)", "outcome": "inactive", "cell number change": -11.6}, {"smiles": "O=C(/C=C/c1ccccc1)Nn1c(-c2cccs2)nc2ccccc2c1=O", "lipid storage change, negative = inhibition": "17.1% (inactive)", "cell number change": 20.7}, {"smiles": "O=C(NC(=S)Nc1ccc(S(=O)(=O)Nc2nccs2)cc1)c1ccc(Br)o1", "lipid storage change, negative = inhibition": "2.23% (inactive)"}, {"smiles": "Cc1nc2ccccc2n1CSc1ccccc1", "lipid storage change, negative = inhibition": "5.97% (inactive)", "cell number change": 7.45}, {"smiles": "O=C(COC(=O)c1cccnc1Cl)Nc1cccc(S(=O)(=O)N2CCCCC2)c1", "lipid storage change, negative = inhibition": "-4.42% (inactive)", "cell number change": -11.8}, {"smiles": "CCn1cc(SCC(=O)NCC2CCCO2)c2ccccc21", "note": "(stereo unspecified)", "lipid storage change, negative = inhibition": "-5.87% (inactive)", "cell number change": -11.7}, {"smiles": "COC(=O)CON1C(=O)c2ccccc2C1=O", "Potency": "25.9 µM (active)", "cell number change": -16.7}, {"smiles": "Cc1[nH]c(C)c(S(=O)(=O)N(Cc2ccccc2)C(C)(C)C)c1C(=O)N1CCCC1", "lipid storage change, negative = inhibition": "-19% (inactive)", "cell number change": -27.6}, {"smiles": "Cc1ccc(S(=O)(=O)CCC(=O)OCc2ccc(Cl)cc2)cc1", "lipid storage change, negative = inhibition": "8.22% (inactive)", "cell number change": -1.83}, {"smiles": "Cc1cc(C)c2c(N)c(C(=O)NC3CC3)sc2n1", "outcome": "inactive", "cell number change": 14.6}, {"smiles": "Cc1ccc(-c2nn(CC(=O)NC(C)c3ccccc3)c(=O)c3ccccc23)cc1", "note": "(stereo unspecified)", "lipid storage change, negative = inhibition": "-5.81% (inactive)"}, {"smiles": "CC[C@H](C)[C@H](NC(N)=O)C(=O)Nc1ccc(S(=O)(=O)NC(C)C)cc1", "lipid storage change, negative = inhibition": "-0.365% (inactive)", "cell number change": 3.97}, {"smiles": "CC(C)=C1C2CCC1C1C(=O)N(c3nc(-c4ccc(F)cc4)c(C)s3)C(=O)C21", "note": "(stereo unspecified)", "outcome": "inactive", "cell number change": -3.6}, {"smiles": "Cc1ccccc1NC(=O)c1cccc(C(=O)Nc2ccccc2C)n1", "Potency": "8.2 µM (active)", "cell number change": -25.7}, {"smiles": "Cc1ccc(C2=NNC(C(O)C(O)C(O)C(C)O)S2)cc1", "note": "(stereo unspecified)", "outcome": "inactive"}, {"smiles": "C=C1CCC[C@]2(C)C[C@H]3OC(=O)C(CN4CCOCC4)[C@H]3C[C@@H]12", "note": "(stereo partly specified)", "Potency": "8.2 µM (active)", "cell number change": -15.3}, {"smiles": "COc1ccccc1CN(C)C(=O)C(c1ccccc1)c1ccccc1", "Potency": "20.6 µM (active)", "cell number change": 14.8}, {"smiles": "CNC(=O)NNC(=O)c1onc(-c2c(Cl)cccc2Cl)c1C(=O)OC", "lipid storage change, negative = inhibition": "4.68% (inactive)", "cell number change": 19.9}, {"smiles": "CCCSc1nc(C)cc(=O)[nH]1", "outcome": "inactive", "cell number change": 7.07}, {"smiles": "COc1ccc(CC(=O)OCC(=O)Nc2ccc3c(c2)OCCO3)cc1OC", "lipid storage change, negative = inhibition": "3.05% (inactive)", "cell number change": 3.44}, {"smiles": "CS(=O)(=O)N(C(=O)NC(=O)NC12CC3CC(CC(C3)C1)C2)C1CCCCC1", "lipid storage change, negative = inhibition": "2.98% (inactive)", "cell number change": 9.2}, {"smiles": "CCOc1cc(/C=C2\\COc3ccccc3C2=O)ccc1OCC(=O)N(C)C", "lipid storage change, negative = inhibition": "-22.5% (inactive)", "cell number change": -5.65}, {"smiles": "Clc1ccc(C2=CSC3=Nc4cccc5cccc(c45)N23)cc1", "Potency": "0.13 µM (active)", "cell number change": -10.2}, {"smiles": "CCCC(C)n1[nH]c(=O)cc1N", "note": "(stereo unspecified)", "lipid storage change, negative = inhibition": "2.48% (inactive)", "cell number change": 0.134}, {"smiles": "Cc1ccc(S(=O)(=O)N(C)C)cc1NC(=O)COC(=O)c1ccc2c(c1)OCCO2", "outcome": "inactive", "cell number change": -1.35}, {"smiles": "CC(=O)Nc1cccc(/C(C)=N/NC(=O)c2ccc(NS(=O)(=O)c3cccs3)cc2)c1", "lipid storage change, negative = inhibition": "-1.63% (inactive)", "cell number change": 10.3}, {"smiles": "COc1ccc(CC2(CO)CCN(C(C)Cc3ccc(Cl)cc3)CC2)cc1", "note": "(stereo unspecified)", "lipid storage change, negative = inhibition": "-5.1% (inactive)", "cell number change": -1.88}, {"smiles": "O=C(CN1CCN(c2ccc(O)cc2)CC1)Nc1cc(S(=O)(=O)N2CCCCC2)ccc1Cl", "lipid storage change, negative = inhibition": "10.5% (inactive)", "cell number change": 21}, {"smiles": "CC(C)(C)N(Cc1ccccc1)C(=O)COC(=O)c1cccc([N+](=O)[O-])c1", "lipid storage change, negative = inhibition": "24.6% (inactive)", "cell number change": 17.2}]}]}
